ChEMBL document CHEMBL3988442, “University of Dundee, Small-Polar-MMV Screening Library” (2021)
Among all 38,000 compounds or so, about 1,200 (3.2%) showed an effect of 50% or more. The median lay at about -58%. The list comes from a sample in which strong results are over-represented; it also holds similar structures and randomly drawn compounds.

Each compound was assayed on Plasmodium falciparum (assay: Calibr Malaria Delayed Death Assay SOP). Details: concentration 4.99e-06 (unit not given; other assays of the set use mol/L).
Format: functional, organism-based
Set-up: scale not given: in the data most compounds retested in dose-response had high values

| Compound | Percent Effect [%] |
| --- | --- |
| COc1nc2c(cc1C(=O)N1CCCCC1c1ccccn1)CCC2 (stereo not given) | -121.2 |
| Cn1cc(CN2CCCC(CCc3c(F)cccc3F)C2)cn1 (stereo not given) | 78.37 |
| Fc1ccc(CN2Cc3nccn3CC(CN3CCOCC3)C2)cc1.O=C(O)C(F)(F)F.O=C(O)C(F)(F)F (stereo not given) | -18.4 |
| CN(C)c1nccc(N2CCO[C@H]3CN(Cc4ccsc4)C[C@H]32)n1.O=C(O)C(F)(F)F | 68.45 |
| COc1ccc(OC)c(CN2CCN(Cc3cscn3)CC2)c1 | -31.14 |
| Cc1nc(C)n(CC2CCCCN2c2ncnc3ccsc23)n1 (stereo not given) | -49.26 |
| O=C(NCCCn1cccn1)C1(c2cccc(Cl)c2)CC1 | -36.51 |
| CCc1cc(N2C[C@H](C3CC3)[C@@H](N)C2)nc(N2CCCC2)n1 | 69.94 |
| Cc1ccc(-n2cnnn2)cc1NCC(=O)Nc1cc(F)ccc1F | 71.46 |
| C1CCC(c2nc3c(c(N4CC(N5CCOCC5)C4)n2)CCNCC3)C1 | -121.5 |
| O=C(CCn1ccnn1)N1CCCC(n2cncn2)C1 (stereo not given) | -95.7 |
| Cc1nc(NCc2ccc(C)o2)cc(C2CCNCC2)n1 | -133.8 |
| Cc1nn(C)c(C)c1CCC(=O)OCC(=O)N1CCc2sccc2C1 | -33.28 |
| Cc1cc(N2CCC(c3ncc[nH]3)CC2)nc(N)n1 | -29.26 |
| NC(=O)CCNCc1c(Cl)cccc1N1CCCC1 | 65.52 |
| Cc1ccc(C(=O)N2CCCC3(C2)C(=O)N(C)c2ccccc23)c(=O)[nH]1 (stereo not given) | -167.7 |
| CCC[C@@H]1CN(C(=O)c2ccccc2-c2ncc[nH]2)C[C@H]1N(C)C | -89.87 |
| CCN1CCCC(O)(CN(C)Cc2ccccc2F)C1 (stereo not given) | 56.49 |
| C[C@]1(O)CN(CC(=O)N2CCCC2)CC[C@@H]1Oc1cccc(F)c1 | 21.38 |
| O=C(O)C(F)(F)F.O=C(c1ccco1)N1C[C@H]2CCCN(Cc3ccc(F)cc3)[C@H]2C1 | -36.52 |
| O=C(c1cnccn1)N1C[C@@H]2CC[C@H](C1)N(S(=O)(=O)c1cccnc1)C2 | -81.69 |
| Cc1ccc(C)c(S(=O)(=O)NCCOc2ccc3nnc(C)n3n2)c1 | -6.832 |
| O=S1(=O)CCC(S(=O)(=O)c2cccc(S(=O)(=O)N3CCCCCC3)c2)C1 (stereo not given) | -52.35 |
| CN(C)CCNC(=O)c1nc2c(s1)CCCN2C(=O)C1CC1.O=C(O)C(F)(F)F | 21.8 |
| Cc1cc(NC(=O)Cc2ccccc2O)c[nH]c1=O | -29.46 |
| O=S(=O)(Cc1ccc(F)cc1)NCCc1nnc2n1CCC2 | -62.4 |
| Cc1ccc(CNCc2c(C(C)C)nn(C)c2N2CCOCC2)s1 | 43.54 |

| Compound | Percent Effect [%] |
| --- | --- |
| CC(C)c1nccn1CC1CCCN1Cc1nc2ccccc2n1C (stereo not given) | 20.35 |
| CN1CC(NC(=O)Nc2cnn(-c3ccccc3Cl)c2)CCC1=O (stereo not given) | -125.7 |
| CCN(C)C[C@@H]1CN(S(=O)(=O)c2cccc(Cl)c2)C[C@@H]1CO | 74.38 |
| CCc1cc(C(C)Nc2nc(-c3cccnc3)nc3c2CNC3)on1 (stereo not given) | -34.82 |
| CCc1ccc(OCC(O)CN2CCN(CC)CC2)cc1 (stereo not given) | -62.39 |
| COCCN1CCC(CNC(=O)CCc2cc(F)ccc2F)C1 (stereo not given) | -6.086 |
| CN1C[C@H](O)[C@]2(CCN(C(=O)NCc3ccccc3)C2)S1(=O)=O | -19.04 |
| CNc1nc2c(s1)C(c1cccc(F)c1F)CC(=O)N2 (stereo not given) | -75.94 |
| Cc1nc2c(c(NCc3nc4ccccc4s3)n1)CCNCC2 | 71.13 |
| CC(C)(C(=O)NCCC(=O)O)c1cccc(Br)c1 | -14.62 |
| Cc1cc(N2CCCN(Cc3ccc(C)o3)CC2)ccn1 | 32.48 |
| CCOCc1nc(N2CCCC2)sc1C(=O)NCc1ccco1 | -71.71 |
| CCC(Nc1cccc(Oc2ccccn2)c1)C(N)=O (stereo not given) | -89.12 |
| Cn1cc(CN2CCS(=O)(=O)C(C)(C)C2)cn1 | -18.08 |
| Cc1cccc(N2CCCC3(C2)CN(c2nncs2)CCO3)c1 (stereo not given) | -92.55 |
| O=C1N(Cc2cccc(F)c2F)CCCC1(O)CN1CCCOCC1 (stereo not given) | 40.89 |
| CCCN(CCC)C(=O)CN(C)Cc1cnc(C)s1 | -123.6 |
| CC(C)c1nnc2sc(CC3CN(C(C)C)CCO3)nn12 (stereo not given) | -105.6 |
| Cc1cnn(C2CN(CCOc3ccccc3C#N)C2)c1 | -94.34 |
| CCO[C@H]1COC[C@@H]1NC(=O)CCc1nc(-c2ccccc2)no1 | -93.65 |
| Cc1nc2n(n1)CC(NCc1c(Cl)ccc3cccnc13)CC2 (stereo not given) | -131.5 |
| Cc1cc(CN2C[C@@H]3COC[C@@H](C(=O)N4CCCCO4)[C@@H]3C2)no1.O=C(O)C(F)(F)F | -37.6 |
| Fc1ccc(CN2CCCCC2Cn2cncn2)c2ncccc12 (stereo not given) | 64.52 |
| COC(=O)c1ccc(CNC(C)(C)c2ccccc2OC)o1 | -1.138 |
| CCc1ccc(C(=O)N2CCN(CC(O)CC)CC2)o1 (stereo not given) | -8.781 |
| CN(Cc1ncc(-c2ccccc2)o1)CC1CCCN1c1cccnn1 (stereo not given) | -41.68 |
| CN(C)C(C)(C)CNCc1cn(C)nc1-c1cccnc1.Cl | -6.426 |

| Compound | Percent Effect [%] |
| --- | --- |
| O=C(NCCc1csc(-c2ncccn2)n1)c1cnn2c1CCCC2 | -31.93 |
| O=C1CC2(CCN(CCCO)CC2)CN1Cc1ccc(F)c(F)c1 | -28.18 |
| COCCc1noc(C2CCCN(c3nc(N)nc4c3CCCC4)C2)n1 (stereo not given) | -100.3 |
| COc1cc(N2CCC3(CCCN(Cc4ccccn4)C3)C2)ncn1.O=C(O)C(F)(F)F (stereo not given) | -7.04 |
| Cn1cnc2c1CCN(Cc1ccc(Cl)c3cccnc13)C2 | -32.7 |
| CCN(CC)CCCNCC1CCOC(C)(C)C1 (stereo not given) | -55.61 |
| COc1cccc(CNC2CCCOc3cc(C)ccc32)n1 (stereo not given) | 67.49 |
| Cc1cc(C)n(C2CN(CC(O)COc3ccc(F)cc3)C2)n1 (stereo not given) | -22.32 |
| COc1ccc(C[C@H]2CN(c3cc(OC)ncn3)CC[C@@H]2OC)cc1.O=C(O)C(F)(F)F | -3.62 |
| O=c1[nH]cccc1-c1nccc(C2(c3ccccc3Cl)CCNCC2)n1 | -5.024 |
| Cc1ccc(N(C)CC(O)COCc2ccccc2)c(C)c1 (stereo not given) | -54.55 |
| O=C(NC1CCN(CC2CC2)C1)c1ccc(N2CCC(O)CC2)cc1 (stereo not given) | -9.255 |
| Cc1cc(N2CCC(N(C)C(=O)c3ccccc3)CC2)nc(C)n1 | 16.92 |
| COc1ccc(OC)c(-n2nnnc2SCC2CCCN(C)C2)c1 (stereo not given) | 41.34 |
| COc1cc(-c2ccc(F)c3c2OC(CN)C3)cc(OC)c1OC (stereo not given) | -14 |
| CCCNC(=O)NC(=O)CNC(C)(C)c1ccc2c(c1)OCO2 | -45.43 |
| Cc1nc(CN2CCCC2Cn2ccnc2C(C)C)nc2ccccc12 (stereo not given) | 77.09 |
| CN1Cc2c(C(=O)NC3CCCCC3)ncn2-c2ccccc2S1(=O)=O.O=C(O)C(F)(F)F | -186.4 |
| CS(=O)(=O)N1CC[C@H](c2nc3ccc(C(F)(F)F)cc3[nH]2)C1 | -89.81 |
| CC(=O)N1CCCC(C(=O)NCCc2csc(-c3ccncc3)n2)C1 (stereo not given) | -77.87 |
| Cn1c(-c2cc3n(n2)CCCN(CC(=O)O)C3)nc2ccccc21 | -285 |
| Cc1ccc(OCC2CCCN(c3nc(CO)cs3)C2)cc1 (stereo not given) | -23.08 |
| COCC[C@]1(O)CCN(c2ncc(Cl)cc2F)C[C@H]1C | -23.85 |
| Cc1cc(C(C)NCCN2CCC(N(C)C)CC2)c(C)s1 (stereo not given) | 81.06 |
| c1ccc(CCCN2CCOC(Cn3cccn3)C2)cc1 (stereo not given) | -23.01 |
| CC(C)[C@H](CO)Nc1nccc(-c2c[nH]nc2-c2ccncc2)n1 | 83.09 |
| O=C(Nc1cnn(COc2ccc(F)cc2Cl)c1)C1CC1 | 66.71 |

| Compound | Percent Effect [%] |
| --- | --- |
| COc1ccc(CN2CC[C@@H](O)[C@@H]2Cc2cnn(C)c2)cc1.O=C(O)C(F)(F)F | -130.2 |
| CCN(C)S(=O)(=O)NCC1CCCN(Cc2ccccc2F)C1 (stereo not given) | 74.13 |
| Cc1ccc2c(n1)N(CCN(C)C)CCN(Cc1c(C)noc1C)C2.O=C(O)C(F)(F)F.O=C(O)C(F)(F)F.O=C(O)C(F)(F)F | 61.92 |
| O=c1[nH]c(NC2CCCC2)nc2nccc(-c3ccco3)c12 | 71.56 |
| CN(Cc1cccnc1)[C@@H]1CN(Cc2ccccn2)[C@@H]2CCCO[C@H]12 | 50.75 |
| CCn1cc(-c2cc(C(F)(F)F)nc(NC3CCCC3)n2)c(C)n1 | -77.03 |
| Cn1cnnc1C1CCCN1C(=O)Nc1cccc(OC(F)F)c1 (stereo not given) | -73.45 |
| O[C@H]1CC[C@@H](Cc2cc(-c3ccccc3)on2)O[C@@H]1CNCC1CC1 | 37.66 |
| CCOCC(=O)Nc1cccnc1-n1ccnc1C | -153.7 |
| COc1ccc2c(c1)[C@@H](CCNC(C)=O)CC(C)(C)O2 | -172.5 |
| CCOc1ccc(Cl)cc1CCNC(=O)Cn1nc(C)ccc1=O | -103.1 |
| CCn1nc(C)c2ccn(CC(=O)NC(C)C)c(=O)c21 | -79.05 |
| Cc1nn(CC(=O)NCC2(C(N)=O)CCOCC2)c(C)c1Cl | -63.22 |
| Cc1ccc2c(c1)C1(CCNCC1)CC2NC(C)C.Cl.Cl (stereo not given) | -38.07 |
| O=C(C(CNCc1cccs1)c1ccccc1)N1CCOCC1 (stereo not given) | 4.238 |
| Cc1ccc(OC2(C(=O)N(C)Cc3ccoc3)CCNCC2)cc1 | 63.87 |
| CC(=O)N1CCC2(CCN(Cc3cccc(F)c3)CC2)CC1.O=C(O)C(F)(F)F | -62.85 |
| CCC(c1ccc(F)cc1)N1CCn2c(CO)nnc2C1 (stereo not given) | -61.64 |
| CC(C)CN(Cc1ccccn1)Cc1ccccc1C(=O)O | -129.3 |
| Cl.N[C@@H](Cc1ccccc1)c1nnc(S(=O)(=O)Cc2ccc(Cl)cc2)o1 | -112.8 |
| COCCn1ccc2c(C(=O)Nc3nc4c(s3)CCC4)cccc21 | -233.3 |
| CCCn1c(N2CCCC(C)C2)nc2c(C)nn(C)c2c1=O (stereo not given) | -32.41 |
| COc1cncc(-n2nc(C)c(CC(C)=O)c2C)c1 | -95.89 |
| O=C(CCn1cncn1)NC1CCc2nccn2C1 (stereo not given) | -109.9 |
